Shown is part of a subset that was picked to be rich in hits.
HIV RNase H inh-1: HIV-1 RT RNase H inhibitors, primary screen, biochemical, fluorescence; Gag-Pol polyprotein (Human immunodeficiency virus type 1 group M subtype B (isolate …; RT-RNase H RNA/DNA duplex cleavage; inhibition, % at 10 µM; 65,000 tested, 1.9% active; AID 565, 2006; in the data active = inhibition above about 50%
HIV RNase H inh-2: HIV-1 RT RNase H inhibitors, retest, confirmation, biochemical; shares compounds with HIV RNase H inh-1; Recombinant RT RNase H, fluorescent RNA/DNA duplex cleavage; inhibition, % at 10 µM; 1,000 tested, 39% active; in the data active = inhibition above about 48%; inconclusive = no clear call, values can overlap the other calls
* marks the source's active call; other numbers are inactive results; ? = inconclusive.

SMILES	HIV RNase H inh-1	others
CC(C)c1c(C#N)c(N)nc(SCC(=O)c2cc3ccccc3oc2=O)c1C#N	75.0*	HIV RNase H inh-2=33.1
CCOCCCn1c(=N)c(C(N)=S)cc2c(=O)n3cccc(C)c3nc21	10.5
CC1(C)C2CCC13CS(=O)(=O)N[C@@H]3C2 (stereo not given in full)	-13.4
COCCN1Cc2cccc(C(=O)Nc3ccc(C)c(C)c3)c2C1=O	-6.5
COC(=O)c1cc(Cl)c(NS(=O)(=O)c2ccccc2)cc1OC	-10.4
CC1Oc2ccccc2N(Cc2ccccc2F)C1=O (stereo not given)	89.8*	HIV RNase H inh-2=11.7
COc1ccc(N2CCN(c3nc4c(c(=O)n(C)c(=O)n4C)n3CCCc3ccccc3)CC2)cc1	-5.7
COCCCN=C(c1ccco1)n1c(=S)nc(-c2ccco2)n(CCCOC)c1=S	63.5*	HIV RNase H inh-2=3.1
CC(C)(C)c1ccc(-c2cc(N)n[nH]2)cc1	-7.8
Cc1nc2sc(C(c3ccccc3)N3CCN(C)CC3)c(O)n2n1 (stereo not given)	-10.2
CCC(C)NC(=O)CS(=O)Cc1nc(-c2ccccc2C)oc1C (stereo not given)	-7.5
CCCCn1c(C(C)O)nc2ccccc21 (stereo not given)	-36.2
COc1ccc(CCN(C(=O)c2ccc(F)cc2)C2=CC3CCC(C2)N3C)cc1OC (stereo not given)	-5.9
O=C(CSc1nnnn1-c1ccccc1)Nc1nsc(-c2ccc(Cl)cc2)n1	65.4*	HIV RNase H inh-2=58.2*
O=C1C=C(NCc2ccccc2)C2(CCCCC2)O1	-4.6
COc1ccc(C2=CC(c3ccc(Cl)cc3)n3cnnc3N2)cc1OC (stereo not given)	2.4
CN(C(=O)Cn1c(=O)n(CCCCC(=O)NC2CCCC2)c(=O)c2ccccc21)C1CCCCC1	-9.4
N#CC1=C(N)N(c2ccccc2Sc2ccccc2)C(=O)C1	49.2
Cc1cccc(C)c1NC(=O)CSCCO	-9.2
c1ccc2[nH]c(SN3CCOCC3)nc2c1	90.6*	HIV RNase H inh-2=66.1*
Cc1cc(NS(=O)(=O)c2ccc(NC(=O)Cc3cccs3)cc2)no1	-7.0
Cn1c(=O)n(C)c2cc(S(=O)(=O)O)ccc21	-5.1
CC(C)Cc1cc(C(=O)Nc2sc3c(c2C#N)CCCC3)no1	65.1*	HIV RNase H inh-2=68.3*
Cc1csc(=Nc2ccc(S(=O)(=O)N3CCOCC3)cc2)n1Cc1ccco1	-55.1
COc1ccccc1/C=c1\sc2nc(-c3cccs3)nn2c1=O	8.9
SMILES	HIV RNase H inh-1	others
COc1ccc(CC(=O)Nc2ccc(-c3noc(COc4ccccc4C)n3)cc2)cc1	27.9
O=C(CSc1nc2ccccc2o1)Nc1ccc(N2CCOCC2)cc1	-2.9
CC1(c2ccco2)NC(=O)NC1=O (stereo not given)	-8.4
CCCCOCP(=O)(CCCC)COCCCC	-1.7
CC(C)OC(=O)CSc1nnc(-c2ccc(C(C)(C)C)cc2)n1N	82.4*	HIV RNase H inh-2=63.4*
COc1ccc(-n2nc(C(=O)NCc3ccco3)c3c4ccccc4n(C)c3c2=O)cc1Cl	71.2*	HIV RNase H inh-2=8.5
CC(C)(C)c1ccc(-c2nnc(SCC(=O)O)n2N)cc1	-7.6
Cc1oc(C(=O)O)cc1COc1cccc2cccnc12	9.9
CC1CCCC(C)N1c1nnc(N)s1 (stereo not given)	24.6
Cn1c(SCC(=O)Nc2cc(=O)n(C)c(=O)n2C)nnc1C12CC3CC(CC(C3)C1)C2	18.7
CC(c1ccccc1)C1C(C#N)=C(N)OC2=C1C(=O)CC(C)(C)C2 (stereo not given)	-6.8
CC(C)(C)N1C(=O)c2ccc(C(=O)NCc3ccco3)cc2C1=O	5.7
Nc1nc(NC(=O)c2cccc(S(=O)(=O)N3CCCCCC3)c2)nc(-c2ccccc2)n1	66.3*	HIV RNase H inh-2=9.0
CCOC(=O)CSC1=C(C#N)C(c2ccc(F)cc2)C(C(C)=O)=C(C)N1 (stereo not given)	73.0*	HIV RNase H inh-2=13.6
CC(C)c1ccc(C2CC(=O)N3CN(C)CSC3=C2C#N)cc1 (stereo not given)	72.9*	HIV RNase H inh-2=65.3*
O=C(O)CCc1ccc(-c2cccs2)n1Cc1ccco1	-6.6
O=C(CSc1nc2c(c(=O)[nH]1)CCC2)Nc1cccc(Cl)c1	87.3*	HIV RNase H inh-2=38.0
Cc1[nH]nc2c1C(c1ccoc1)C(C#N)=C(N)O2 (stereo not given)	2.5
COc1ccc(NC(=O)c2cc(C(C)C)on2)cc1OC	-2.7
CCC(C)c1ccc(O)c(N)c1 (stereo not given)	60.0*	HIV RNase H inh-2=3.7
O=C(c1ccco1)N1CCN(Cc2ccc(Cl)cc2)CC1	-10.3
C=CCn1c2ccccc2c2nnc(SCc3ccc4nonc4c3)nc21	-1.0
O=C(Nc1ccccn1)C1CCN(S(=O)(=O)c2cccs2)CC1	-6.0
O=C(CSc1nnnn1-c1ccccc1)Nc1nsc(-c2ccccc2)n1	-6.3
Cc1nc2c3c(-c4ccccc4)nc(N4CCOCC4)nc3nn2c(C)c1CCC(=O)O	-5.3
SMILES	HIV RNase H inh-1	others
CS(=O)(=O)NCc1nnc(SCC(=O)NC2CCCCC2)n1-c1ccc(F)cc1	-3.8
COCCCn1c(SCC(=O)OC2CCCCC2)nnc1-c1ccco1	-3.0
CCc1nc2scc(-c3ccccc3)c2c(=O)n1N	-2.7
COc1cccc(-n2c(SCC(N)=O)nc3c([nH]c4ccccc43)c2=O)c1	6.5
CCOC(=O)c1sc2nc3c(cc2c1N)COC(C)(C)C3	2.0
O=C(Nc1ccc2nc(-c3ccc(Br)o3)[nH]c2c1)c1cccs1	71.4*	HIV RNase H inh-2=1.8
O=C1CN(c2nc3ccccc3n3cnnc23)CC(=O)N1CCc1ccccc1	-8.9
CCOC(=O)c1nnn(-c2nonc2N)c1-c1ccc(OC)cc1	-33.0
O=C1CSC(c2cn(-c3ccccc3)nc2-c2cccs2)N1CC1CCCO1 (stereo not given)	-19.0
CCS(=O)(=O)n1nc(-c2ccco2)nc1SC	-3.2
O=C(CSc1nnc(-c2cccnc2)o1)c1cc2ccccc2oc1=O	-3.5
COc1ccc(C(c2nnnn2C2CCCCC2)N2CCN(c3ccccc3)CC2)cc1 (stereo not given)	8.4
COc1ccc(-n2c(=O)c3ccccc3n(CC(=O)NC3CCCC3)c2=O)cc1	-4.7
CS(=O)(=O)Nc1ccc(C(=O)Nc2ccccc2C(=O)N2CCCC2)cc1	-4.4
COCCN1Cc2cccc(C(=O)Nc3cccc(OC)c3)c2C1=O	-9.1
CCSc1nc2c(cnn2-c2ccc(C)c(C)c2)c(=O)[nH]1	-5.3
O=C(NCc1ccco1)c1nn(-c2ccccc2)c(=O)c2ccccc12	-20.7
Oc1ccc(C=Nc2cccc3ncccc23)c(O)c1	1.4
O=C(COC(=O)c1ccco1)Nc1ccccc1	-2.0
Cc1onc(-c2ccccc2Cl)c1C(=O)NCc1ccc(S(N)(=O)=O)cc1	-4.5
CCOC(=O)C1=C(C)N=c2s/c(=C\c3ccncc3)c(=O)n2C1c1ccc2c(c1)OCO2 (stereo not given)	19.7
CC(=O)N(CCO)Cc1cc2cc(C)cc(C)c2[nH]c1=O	-5.4
COc1c(Cl)cc(-c2noc(C)c2C(=O)NC(C)C)cc1Cl	-8.1
CCCCN1C(=O)c2ccc(C(=O)Nc3c(N)n(CCCC)c(=O)n(C)c3=O)cc2C1=O	5.3
Cc1nn(-c2ccccc2)c(C)c1C(=O)OCC(=O)Nc1ccc2c(c1)OCO2	0.6
CC1(C)CC(=O)C2=C(C1)OC(N)=C(C#N)C2C#Cc1ccccc1 (stereo not given)	59.7*	HIV RNase H inh-2=4.7
CCOc1ccc(N2C(=O)c3cccnc3C2Nc2ccc(Cl)cc2)cc1 (stereo not given)	20.0

Bioassay records from PubChem.
